# MEKK2wt PB1 HTS: raises or lowers MEK5 binding to wildtype human MEKK2 PB1 domain; Q9Y2U5; bead flow cytometry, Alexa488-MEK5 binding to MEKK2 WT; actives lie on both sides; binding response (% of control), % at 10 µM; 290,000 tested, 1.1% active; AID 1531; in the data active = binding response below about 67% or above about 130%
# MEKK3 PB1 HTS: raises or lowers MEK5 binding to the human MEKK3 PB1 domain | 290,000 tested, 1.4% active | AID 1529 | bead-based flow cytometry, Alexa488-MEK5 binding to MEKK3; actives lie on both sides; 0 = blocked by unlabeled MEK5, 100 = vehicle | binding response (% of control), % at 10 µM;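 active = binding response more than 3 SD above or below the average of its plate-row segment, actives on both sides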;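 note: Alexa488 bead fluorescence after subtracting the streptavidin-only scavenger bead signal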
# Target sequence (Q99759 whole entry, looked up, the tested form may be a part): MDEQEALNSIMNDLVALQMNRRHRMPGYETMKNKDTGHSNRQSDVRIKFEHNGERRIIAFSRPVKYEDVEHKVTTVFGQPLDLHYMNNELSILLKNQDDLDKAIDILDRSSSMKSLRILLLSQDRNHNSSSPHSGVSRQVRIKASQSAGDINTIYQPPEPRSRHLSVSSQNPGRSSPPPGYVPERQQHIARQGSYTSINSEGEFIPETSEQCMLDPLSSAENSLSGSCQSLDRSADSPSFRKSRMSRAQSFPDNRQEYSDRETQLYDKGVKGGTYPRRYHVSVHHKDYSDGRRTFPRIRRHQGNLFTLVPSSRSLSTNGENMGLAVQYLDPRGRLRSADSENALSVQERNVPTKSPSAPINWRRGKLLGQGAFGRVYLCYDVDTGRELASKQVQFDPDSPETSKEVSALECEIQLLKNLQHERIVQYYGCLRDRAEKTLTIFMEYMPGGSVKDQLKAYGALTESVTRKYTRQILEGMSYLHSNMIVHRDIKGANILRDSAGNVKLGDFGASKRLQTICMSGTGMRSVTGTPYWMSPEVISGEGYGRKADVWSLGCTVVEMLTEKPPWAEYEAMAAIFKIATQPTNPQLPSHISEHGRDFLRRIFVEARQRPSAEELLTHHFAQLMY
# VLA-4 inh: inhibition in a human VLA-4 binding assay | AID 2557 | P13612 | inhibition, % (about 7 µM as worked out from the volumes in the protocol) | VLA-4 expressing cells, ligand binding flow cytometry | 330,000 tested, 0.2% active; in the data active = inhibition above about 50%
# MEKK2mut PB1 HTS: signal of MEK5 binding to mutant human MEKK2 PB1 domain | percent response, % at 10 µM | bead flow cytometry, Alexa488-MEK5 binding to MEKK2 mutant | 290,000 tested, 0.35% active; in the data active = percent response above about 24%, passing the limit was not always enough
# MEKK2wt confirm: raises or lowers MEK5 binding to wildtype human MEKK2, retest; bead flow cytometry, Alexa488-MEK5 binding to MEKK2 WT; actives lie on both sides; 5,900 tested, 2.4% active; binding response (% of control), % at 10 µM; shares compounds with MEKK3 PB1 HTS; AID 1892; in the data active = binding response below about 16% or above about 210%; inactive = in between
# MEKK2mut confirm: signal of MEK5 binding to mutant human MEKK2, retest; shares compounds with MEKK3 PB1 HTS; bead flow cytometry, Alexa488-MEK5 binding to MEKK2 mutant; percent response, % at 10 µM; 5,900 tested, 2% active; in the data active = percent response mostly above about 71%, no sharp cut-off; inactive = mostly below about 38%;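 note: higher means compound restores mutant binding toward wildtype level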
# MEKK3 confirm: MEKK3-MEK5 PB1 inhibition, single concentration confirmation. shares compounds with MEKK3 PB1 HTS. bead flow cytometry, Alexa488-MEK5 binding to MEKK3; hits give low values. binding response (% of control), % at 10 µM. 5,900 tested, 1.8% active;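 active = binding response below 72% of control, or above a set upper limit, though filed actives all read lower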;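 note: 100% = DMSO only wells and 0% = binding blocked by excess unlabeled MEK5; lower values mean stronger disruption of MEK5 binding to MEKK3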
# * = called active by the depositor; i = inactive; . = not tested or not shown; [ ] = dose if it differs, or a comment. Compounds with a hit are over-represented: about 2.2% of the library has one in this group of screens.
SMILES,MEKK2wt PB1 HTS,MEKK3 PB1 HTS,VLA-4 inh,MEKK2mut PB1 HTS,MEKK2wt confirm,MEKK2mut confirm,MEKK3 confirm
CN(C)CCCN1c2ccc([N+](=O)[O-])cc2CCc2cc([N+](=O)[O-])ccc21,150.0*,111.0,-10.8,14.0,113.0,6.0,104.0
CCOc1ccc(Nc2nc(N3CCCCC3)nc(N3CCCCC3)n2)cc1,87.0,78.0*[inhibitor],25.2,-7.0,114.0,11.0,108.0
Oc1[nH]c2ccccc2c1N=NC(=S)NCCc1ccccc1,102.0,130.0*,-0.7,0.0,94.0,-7.0,96.0
CSc1ccc(CN(C)C(=O)c2cc(=O)[nH]c3ccccc23)cc1,104.0,101.0,-9.3,10.0,.,.,.
N#C/C(=C\C=C\c1ccccc1[N+](=O)[O-])c1nc(-c2ccc3c(c2)OCO3)cs1,24.0*,104.0,i,30.0*,93.0,-4.0,96.0
O=C1NC2(CCCCC2)C(=O)N1CC(=O)N(Cc1ccccc1)c1ccccc1,105.0,101.0,11.3,7.0,.,.,.
CCN(CCNC(=O)C1CCCN(Cc2nc(-c3ccc(OC)cc3)oc2C)C1)c1ccccc1 (centres undefined),134.0,106.0,-16.9,12.0,.,.,.
COc1ccc(C(CCNCc2ccc(N(C)C)cc2)C(C)C)cc1 (centres undefined),124.0,103.0,2.2,19.0,.,.,.
CCOCc1nnc(NC(=O)c2c(OC)cccc2OC)s1,137.0*,115.0,1.5,15.0,100.0,-2.0,103.0
O=C(Nc1ccccc1C(=O)N1CCCCC1)c1ccccc1C(F)(F)F,98.0,101.0,-7.6,-5.0,.,.,.
CCN(CC)c1ccc(/C=c2/sc3nnc(-c4ccccc4C)n3c2=O)cc1,.,101.0,i,318.0*,107.0,37.0,85.0
Cc1ccc(NS(=O)(=O)c2cc([N+](=O)[O-])ccc2NNC(=S)Nc2cccc(Cl)c2)c(C)c1,68.0,136.0*,i,-2.0,87.0,-7.0,93.0
CC(C)CCN1CCC(Cc2ccccc2)(NC(=O)c2ccccc2)C1=O (centres undefined),.,.,8.3,.,.,.,.
CCCOc1ccc(C(=O)NCC(c2cccs2)N(C)C)cc1OC (centres undefined),108.0,146.0*,8.2,7.0,118.0,17.0,104.0
C#CCOCCOCCOCCNc1nc(N2CCN(C(=O)[C@H](CCC(=O)O)n3cc(C(N)Cc4ccc(O)cc4)nn3)CC2)nc(N2CCN(C(=O)[C@H](CCC(=O)O)n3cc(C(N)CC(C)C)nn3)CC2)n1 (some centres undefined),108.0,108.0,29.0,5.0,.,.,.
CC(C)C(OC(=O)c1cc2sccc2n1C)C(=O)NCC1CCCO1 (centres undefined),-2.0*[inhibitor],1.0*[inhibitor],6.0,-26.0,97.0,-9.0,98.0
CCN(CC)c1ccc(/C=c2\sc3nnc(-c4ccccc4Cl)n3c2=O)cc1,44.0*[inhibitor],84.0,i,22.0,65.0,-29.0,78.0
Cc1ccc(CNS(=O)(=O)c2ccc(C)s2)cc1,105.0,103.0,5.8,-2.0,.,.,.
COCCNC(=O)c1cc(-c2cccs2)on1,107.0,104.0,39.0,6.0,.,.,.
O=C(NC(=S)Nc1ccc2c(c1)OCCO2)c1ccccc1,100.0,106.0,-7.6,3.0,.,.,.
COc1ccc(/C=N/NC(=O)CCC(=O)Nc2ccccc2)cc1OC,101.0,107.0,4.5,3.0,.,.,.
COC(=O)C1C(=O)OC(C)(C)C1C(C)C(=O)c1ccc(C)cc1C (centres undefined),104.0,100.0,23.8,0.0,.,.,.
CCN(CC)CCNC(=O)C(=O)NCC1OCCN1S(=O)(=O)c1cccs1 (centres undefined),137.0*,103.0,9.7,20.0,109.0,5.0,101.0
Cc1c(NC(=O)COc2ccccc2Cl)c(=O)n(-c2ccccc2)n1C,.,.,8.5,.,.,.,.
COc1ccc(NC(=O)C2CCN(C(=O)c3ccccc3)CC2)cc1OC,102.0,107.0,4.3,5.0,.,.,.
SMILES,MEKK2wt PB1 HTS,MEKK3 PB1 HTS,VLA-4 inh,MEKK2mut PB1 HTS,MEKK2wt confirm,MEKK2mut confirm,MEKK3 confirm
O=C(NCCCN1CCN(c2cccc(Cl)c2)CC1)c1cccc(N2CCCC2=O)c1,125.0,109.0,2.8,27.0*,113.0,20.0,107.0
CCOc1ccc(C(=O)/C=C/c2cn(CN3CCN(C)CC3)c3ccccc23)cc1,204.0*,112.0,-9.1,41.0*,156.0,27.0,109.0
CN1CCN(S(=O)(=O)c2cccc(C(=O)N(Cc3ccccc3)c3ccccc3)c2)CC1,92.0,95.0,-5.3,-6.0,.,.,.
Fc1ccccc1-c1csc(=Nc2cccnc2)n1CCCn1ccnc1,102.0,137.0*,22.1,3.0,114.0,19.0,104.0
CC1CCN(S(=O)(=O)c2cc3c4c(c2)CCN4C(=O)CC3)CC1,.,.,28.7,.,.,.,.
CC1CCN(S(=O)(=O)N2CCC(C(=O)NCCC3=CCCCC3)CC2)CC1,70.0,70.0*[inhibitor],7.0,-23.0,101.0,2.0,107.0

# Screens from PubChem.
